# From PubChem BioAssay (NCATS)
# Values joined by “and” are separate entries in the source; they are usually repeats but may differ in a detail not shown here. Equal values may be shown once. Results filed as inconclusive are left out. Active and inactive are the calls of the source. The call rests on the fitted dose curve.
# Test system: not listed separately
# Assay: qHTS assay for small molecule agonists of retinoid X receptor alpha signaling (AID 588544)
# Conditions: HEK293T RXRa-UAS-bla, beta-lactamase reporter, 18 h; 530 nm emission
row,Compound,max response
1,NC[C@H](O)c1ccc(O)c(O)c1,-17.2%
2,O=c1[nH]cnc2[nH]ncc12,-0.239%
3,O=C1CCC(N2C(=O)c3ccccc3C2=O)C(=O)N1 (stereo not given),-12.6%
4,CC(=O)Oc1ccccc1C(=O)O,-11.8% and -6.8%
5,NC(N)=NC(=O)c1nc(Cl)c(N)nc1N,-3.06%
6,NC(=O)c1cnccn1,-9.81%
7,O=NN(CCCl)C(=O)NCCCl,-5%
8,CNC[C@H](O)c1cccc(O)c1,-17.1%
9,Cc1ccccc1C(OCCN(C)C)c1ccccc1 (stereo not given),11.6%
10,NS(=O)(=O)c1cc2c(cc1Cl)NC=NS2(=O)=O,-7.55%

# Molecular target: Retinoic acid receptor RXR-alpha (Homo sapiens) (UniProt P19793)
# Sequence (P19793 whole entry, looked up): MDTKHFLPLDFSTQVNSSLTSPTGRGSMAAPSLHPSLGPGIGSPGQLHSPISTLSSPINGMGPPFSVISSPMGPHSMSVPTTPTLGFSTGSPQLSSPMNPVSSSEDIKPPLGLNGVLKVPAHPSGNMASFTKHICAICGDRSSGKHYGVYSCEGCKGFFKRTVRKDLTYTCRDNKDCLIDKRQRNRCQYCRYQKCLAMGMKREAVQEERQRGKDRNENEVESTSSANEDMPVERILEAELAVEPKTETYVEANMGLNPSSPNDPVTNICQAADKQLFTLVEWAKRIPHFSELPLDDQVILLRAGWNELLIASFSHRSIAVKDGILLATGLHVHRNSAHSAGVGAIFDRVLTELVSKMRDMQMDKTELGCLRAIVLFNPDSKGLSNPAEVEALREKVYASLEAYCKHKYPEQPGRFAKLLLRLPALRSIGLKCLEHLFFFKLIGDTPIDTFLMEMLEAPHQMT
# Assay: as above
# Conditions: HEK293T RXRa-UAS-bla, beta-lactamase reporter, 18 h; series mostly up to 76.7 µM
row,Compound,outcome
1,NC[C@H](O)c1ccc(O)c(O)c1,inactive
2,O=c1[nH]cnc2[nH]ncc12,inactive
3,O=C1CCC(N2C(=O)c3ccccc3C2=O)C(=O)N1 (stereo not given),inactive
4,CC(=O)Oc1ccccc1C(=O)O,inactive
5,NC(N)=NC(=O)c1nc(Cl)c(N)nc1N,inactive
6,NC(=O)c1cnccn1,inactive
7,O=NN(CCCl)C(=O)NCCCl,inactive
8,CNC[C@H](O)c1cccc(O)c1,inactive
9,Cc1ccccc1C(OCCN(C)C)c1ccccc1 (stereo not given),inactive
10,NS(=O)(=O)c1cc2c(cc1Cl)NC=NS2(=O)=O,inactive
